In the library only some 19% were active in any assay of this set; here they are far more common.
HT1080 IDH1KD tx = toxicity to HT-1080 IDH1 knockdown cells (counter line). HT-1080 IDH1 knockdown viability, ATP luminescence, 48 h. Potency, µM (series often up to 46.1 µM), inactives show at the highest dose activity, negative = toxicity, usual class: cytotoxic. AID 686971. actives 2% (n = 360,000);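 further: potency means the concentration at half of the fitted maximal effect; 0% = DMSO wells and -100% = cell-free medium wells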
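% activity derives from luminescence (CellTiter-Glo), normalised to DMSO and no-cell wells. HT-1080-IDH1KD cells, 750/well, had 48 h compound exposure at 37 °C.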
DT40 TDP1 no CPT = qHTS for Inhibitors of human tyrosyl-DNA phosphodiesterase 1 (TDP1): qHTS in cells in absence of CPT. DT40 Tdp1-/- hTDP1 cells, no CPT, ATP luminescence, 48 h. Potency, µM (top dose mostly 46.2 µM), without a hit: top-dose activity change, negative = growth inhibition, hits mostly inhibitors. actives 15% (n = 420,000). AID 686978, 2013; further: potency means the concentration at half of the fitted maximal effect; nearly all actives have a fitted effect of over 55% in size
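Compound effects on proliferation are scored in DT40 Tdp1-/-;hTDP1 cells in the absence of CPT. ATP levels (CellTiter-Glo luminescence) are recorded after a ≥48 hr, 37 °C incubation.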
HT1080-NT tox = kills 2HG-producing HT-1080-NT fibrosarcoma cells; Potency, µM (top dose mostly 46.1 µM), for the others: at the highest dose activity, negative = less viability, usual class: cytotoxic; HT-1080-NT fibrosarcoma viability, CellTiter-Glo ATP luminescence, 48 h; actives 1.6% (n = 360,000);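 further: NT is the 2HG producing partner of a matched IDH1 knockdown line; potency means the concentration at half of the fitted maximal effect; 0% = DMSO-treated cells and -100% = media-only wells without cells; nearly all actives have a fitted effect of over 55% in size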
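Fibrosarcoma NT cells, 750 per well in 5% FBS RPMI, were exposed to compound for 48 hours. Viability: CellTiter-Glo luminescence.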
IL1B secr inh = inhibitors of inflammasome signaling (IL-1 beta secretion); actives 4.7% (n = 360,000); THP-1 LPS/ATP IL-1B secretion, AlphaLISA, 16 h; stronger effect = lower value; activity change, % at 57.5 µM; in the data active means activity change below about -50%; inconclusive means mostly about -30% to -49%
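Secreted IL-1B measured by AlphaLISA bead assay after 16 h compound exposure of THP-1 cells; compounds (final up to 57.5 uM) added 1 h before LPS (250 ng/mL) and ATP (1.25 mM) stimulation; lower signal means less secretion.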
ELG1 DNA repair = blocks ELG1-dependent DNA repair in HEK293T cells | Potency, µM (titrated, usually from 46.1 µM), for the others: at the top dose activity change, negative = inhibition, usual class: inhibitors | AID 504467 | HEK293T ELG1-luciferase reporter, luminescence, 16 h; DNA damage induced by 5-fluorouridine | actives 2.3% (n = 330,000); further: potency means the concentration at half of the fitted maximal effect; nearly all actives have a fitted effect of over 55% in size
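Reporter activity after DNA damage by 5-fluorouridine is monitored. Compound-treated cells incubate 16 hr at 37 °C, then ONE-Glo is added for 30 min before luminescence reading.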
DT40 TDP1 CPT = growth inhibition of DT40 Tdp1-/-;hTDP1 cells with camptothecin (screen for TDP1 inhibitors). actives 12% (n = 420,000). chicken DT40 Tdp1-/-;hTDP1 cells + 20 nM CPT, ATP luminescence, 48 h. Potency, µM (titrated, usually from 46.2 µM), for inactives: at the highest dose activity change, negative = growth inhibition, actives largely listed as inhibitors. AID 686979; further: potency means the concentration at half of the fitted maximal effect; nearly all actives have a fitted effect of over 55% in size
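Chicken DT40 Tdp1-/- cells complemented with human TDP1, 400 cells/well, exposed to compounds plus 20 nM camptothecin for at least 48 h at 37 C; viability read as ATP content by CellTiter-Glo luminescence.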
* marks the source's active call; other numbers are inactive results; ? = inconclusive; . = no result given; [ ] = another dose, or the depositor's remark. Unless noted, the call rests on the fitted dose curve; in most records, active means well fitted curve in the direction sought with a large enough effect; inconclusive means small, poorly fitted or top-dose-only effect, or another doubt; inactive means no such curve, though single readings can be large; an effect the other way counts as inactive or inconclusive. Unless noted, on the % scale 0 is the no-effect control and ±100 the full control effect.

SMILES	HT1080 IDH1KD tx	DT40 TDP1 no CPT	HT1080-NT tox	IL1B secr inh	ELG1 DNA repair	DT40 TDP1 CPT
COc1ccc(Cl)cc1NC(=O)CSc1nccn1-c1ccc(Cl)cc1	.	-29%	.	.	.	?
Cc1ccccc1S(=O)(=O)Cc1ccc(C(=O)N2CCN(c3cccc(Cl)c3)CC2)o1	.	4.6µM*	.	.	.	4.1µM*
Cc1ccc2nc(SCC(=O)N3CCCc4ccccc43)nc(=O)n2c1	3%	-20%	10%	-14	.	-12%
COc1ccccc1NS(=O)(=O)c1cc(NC(=O)c2ccc(=O)[nH]c2)ccc1N1CCOCC1	9%	16µM*	10%	38	20%	?
O=C(Nc1ccc(NC(=S)NC(=O)C(c2ccccc2)c2ccccc2)cc1)c1ccccc1	?	15µM*	-26%	?	.	?
Cc1ccc(S(=O)(=O)NCc2ccncc2)cc1	6.5µM*	3.7µM*	-16%	42	?	4.1µM*
CC(C)c1ccc(/C=C/C2=NNC(=O)CC2)cc1	-22%	12µM*	?	15	?	18µM*
COc1ccc(NC(=O)CC2Sc3ncnn3C2=O)cc1 (configuration not stated)	-5%	12µM*	-2%	15	-4%	5.2µM*
CC(C)(C)N(Cc1ccc2c(c1)OCO2)C(=O)/C=C\S(=O)c1ccccc1 (configuration not stated)	13µM*	3.7µM*	-26%	-61*	.	5.2µM*
O=c1[nH]nc(Cc2ccc([N+](=O)[O-])cc2)c2ccccc12	?	?	-24%	60	17%	?
O=C(Nc1cc2c(cc1C(=O)c1ccccc1Br)OCCO2)c1ccccc1	.	-54%	.	.	.	-4%
Cc1ccc(S(=O)(=O)N2CCN(C(=O)c3ccc(-n4cncn4)c([N+](=O)[O-])c3)CC2)c(C)c1	-15%	?	1%	-28	.	?
O=C(CSCc1c(Cl)cccc1Cl)Nc1ccccc1C(=O)N1CCOCC1	-8%	21µM*	0%	-12	-14%	?
Cc1nc2c3cccnc3nn2c(C)c1CCC(=O)NCc1ccccc1	.	-17%	.	.	.	-17%
O=C(Cc1cccc(NC(=O)C2CCN(C(=O)C3CCC3)CC2)c1)Nc1cccc(C(=O)N2CCCC2)c1	1%	5%	-3%	13	5%	-12%
COc1ccc(/C=C(/NC(=O)c2ccccc2)C(=O)N/N=C/c2cccs2)cc1OC	3%	-3%	0%	-16	?	-2%
CCCCn1c(SCC(=O)NCc2ccc3c(c2)OCO3)nnc1C(CC)N(C)C (configuration not stated)	-2%	-4%	1%	-5	-4%	-12%
COc1ccc2c(c1)nc(N)n2Cc1ccccc1	0%	?	-9%	-98*	12%	?
OCC[C@@H]1C[C@H](O)[C@@H](O)[C@@]2(OCCc3ccccc32)O1	-5%	-16%	?	-21	0%	-30%
CN1CCN(C(=O)c2ccc3nc(-c4ccccc4)c(-c4ccccc4)nc3c2)CC1	-20%	?	-15%	-16	-23%	-24%
O=C(O)Cn1c(COc2ccc(Cl)cc2)nc2ccccc21	15%	-1%	16%	-8	-4%	-4%
Cc1cccc(NC(=O)CSc2c(C)cnc3c2c(=O)n(C)c(=O)n3C)c1C	.	?	.	.	.	-5%
Cc1ccc(C(=O)C=CC=Cc2ccccc2)cc1	-7%	?	0%	?	.	?
FC(F)Sc1ccc(-n2c(-c3ccc(Cl)cc3)c[n+]3c2CCC3)cc1	?	15µM*	?	?	?	12µM*
Cc1ccc(S(=O)(=O)c2nnn3c2nc(N2CCOCC2)c2ccccc23)cc1C	-1%	-7%	14%	-66*	-9%	-27%
SMILES	HT1080 IDH1KD tx	DT40 TDP1 no CPT	HT1080-NT tox	IL1B secr inh	ELG1 DNA repair	DT40 TDP1 CPT
COc1cccc(N2CCN(S(=O)(=O)c3cc4c(cc3C)N(C)CCO4)CC2)c1	-25%	16µM*	-12%	-4	-25%	?
O=C(c1ccc(CS(=O)Cc2ccc(Cl)cc2)o1)N1CCN(c2ccccc2)CC1 (configuration not stated)	-8%	-22%	-11%	-25	?	-15%
COC(=O)c1sc(NC(=O)CN2CCN(c3cccc(Cl)c3)CC2)c(C(=O)OC)c1C	4%	33µM*	1%	0	.	29µM*
Cc1cc(C)cc(CSc2ccc(S(=O)(=O)N3CCCC3)cn2)c1	-6%	?	-2%	13	-12%	?
CN(c1ccccc1)S(=O)(=O)c1ccc(C(=O)NCC(c2ccco2)N2CCCCC2)cc1 (configuration not stated)	1%	15µM*	14%	16	?	?
COc1ccc(N(CC(=O)N2CCN(c3ccc(F)cc3)CC2)S(=O)(=O)c2c(C)nn(C)c2C)cc1	.	23µM*	.	.	.	?
Cn1nc(C(C)(C)C)cc1C(=O)NCc1ccc2c(c1)OCO2	?	1.8µM*	?	5	?	4.6µM*
COCCN(CCOC)c1ncc(Cl)c(C(=O)c2c(C)cc3ccccn23)n1	5%	21µM*	8%	-7	?	?
O=C(NNC(=O)c1ccco1)c1csc(N2CCOCC2)n1	15%	-3%	10%	2	0%	1%
Cc1cccc(NC(=O)c2ccc3snnc3c2)c1C	.	-9%	.	.	.	-7%
Cc1ccc(C(=O)CSc2nc(C)cc(C)c2C(=O)Nc2cccc(C)c2)cc1	.	?	.	.	.	21µM*
O=C(NC1CC2CCCC(C1)N2S(=O)(=O)c1ccccc1)C1CCCCC1 (configuration not stated)	0%	?	-3%	12	-25%	?
Cc1ccc([N+](=O)[O-])cc1S(=O)(=O)n1ccnc1C	-31%	18µM*	-8%	2	5%	21µM*
O=S(=O)(NCC(c1ccco1)N1CCc2ccccc21)c1ccccc1 (configuration not stated)	-15%	18µM*	4%	-7	?	23µM*
